High-throughput results: PubChem BioAssay, several laboratories
Most compounds without a hit are left out; they make up all but 1.4% or so of the library.
Sa RN4220 lethal – growth inhibition of S. aureus RN4220, primary screen, OD600 | 16 h | inhibition, % (no concentration beside the values) | 0.33% of 330,000 active | AID 1259311, 2017; in the data active means inhibition above about 85%;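 further: plate controls were untreated cells for no effect and reference antibiotic for full effect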
Mtb hypoxia inh – PubChem AID 1159583; M. tuberculosis hypoxia-regulated fluorescent reporter, fluorescence; fluorescence inhibition, % (concentration not given with the values); 0.1% of 300,000 active; in the data active means fluorescence inhibition mostly above about 23%, no sharp cut-off; inactive means mostly below about 17%
SSB-PriA inh – inhibitors of Klebsiella pneumoniae PriA binding to SSB C-terminal tail, primary screen, biochemical, AlphaScreen | PriA–SSB C-terminal tail interaction (Klebsiella pneumoniae) | AlphaScreen SSBct-PriA binding, biotinylated peptide | inhibition, % at 33 µM | 0.6% of 430,000 active | AID 1272365, 2023; in the data active means inhibition mostly above about 37%, no sharp cut-off; inactive means mostly below about 20%;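 further: plate controls were negative control peptide for no effect and reference peptide for full effect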
Sa ugtP lethal – growth inhibition of ugtP-null S. aureus, primary screen, RN4220 ugtP deletion, OD600; 16 h; growth inhibition, % (concentration not given with the values); 0.54% of 330,000 active; AID 1259309, 2017; in the data active means growth inhibition above about 68%;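 further: plate controls were untreated wells for no effect and antibiotic for full effect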
CCHFV vOTU inh – CCHFV vOTU protease inhibitors, primary screen, biochemical, Pep-AMC substrate, fluorescence | inhibition, % at 11.5 µM | 0.55% of 370,000 active | AID 651958, 2012; in the data active means inhibition above about 30%; further: 0% = vehicle wells with enzyme and 100% = no enzyme wells
* hit, by the source's call; nt = no result given; ! = not active in a repeat.

SMILES	Sa RN4220 lethal	Mtb hypoxia inh	SSB-PriA inh	Sa ugtP lethal	CCHFV vOTU inh
O=[N+]([O-])c1ccc2c(c1Nc1ccccc1)=NC1(CCCCC1)N=2	7.1	14.3	-17.4	-2.0	3.5
COc1ccc(NC(=O)CSc2nc3c(cnn3-c3ccc(S(N)(=O)=O)cc3)c(=O)[nH]2)c(OC)c1	nt	nt	-11.0	nt	nt
CC1=Nc2ccccc2/C1=C/c1sc(=N)n(-c2nccs2)c1O	97.0*	6.1	nt	98.2*	nt
Cc1ccc(NC(=O)Nc2cccc([N+](=O)[O-])c2)cc1F	54.5	4.7	-11.4	47.6	9.1
Cc1cc(C=NNC(=O)CC(=O)NC2CCCCC2)c(C)n1-c1cccc(Cl)c1Cl	1.2	0.3	20.1	-9.6	nt
O=C(CN1CCCc2ccccc21)N/N=C\C=C/c1ccccc1	nt	nt	39.0*	nt	nt
O=C(NC(=S)Nc1ccc(S(=O)(=O)N2CCCCC2)cc1)c1ccc(Cl)cc1	-9.9	nt	-16.4	91.0*	1.6
CCC(=O)Nc1sccc1C(=O)OC	3.8	13.8	-17.5	4.3	nt
Cc1cccc(NC(=S)NN=C2CC(C)(C)Oc3ccc(O)cc32)c1	0.5	-11.3	46.8*	11.3	nt
Cc1ccc2sc(N(CCCN(C)C)C(=O)c3nc4ccccc4s3)nc2c1C	-6.8	22.7	-0.3	-7.3	6.2
O=C(O)c1ccc(C2CCCC2)cn1	nt	nt	100.3*	nt	nt
CCc1cccc2sc(N(CCN(C)C)C(=O)c3cccc(SC)c3)nc12	nt	nt	42.0*	nt	nt
Nc1ccc(C2(c3ccc(N)cc3)c3ccccc3-c3ccccc32)cc1	2.8	50.3*	62.2	-1.2	2.4
COc1ccccc1C1=NNC(=Nc2cccc(S(=O)(=O)N(C)C)c2)SC1	-3.0	-10.9	42.7*	8.2	-11.8
O=C(O)CSc1cccc2cccnc12	0.8	nt	65.0*!	-3.5	-21.2
CN(C)C(CNC(=O)NCc1cccs1)c1ccc2c(c1)CCO2 (centres undefined)	nt	nt	-17.0	nt	nt
O=C(Cc1ccc(F)cc1)NCCS(=O)(=O)N1CCN(c2cccc(Cl)c2)CC1	0.4	-6.9	38.4*	-0.1	0.5
COc1ccc(-c2nnc(NC(=O)c3ccc(S(=O)(=O)N4CCCc5ccccc54)cc3)o2)cc1	97.8*	14.6	-13.8	99.9*	nt
COc1ccc2nc(NC(=O)CCn3cccc3)sc2c1	-0.7	5.9	27.2	4.2	-2.5
CCOC(=O)c1c(-c2ccc(Cl)cc2)csc1NC(=O)CCSc1nnc2ccc3ccccc3n12	nt	nt	0.0	nt	nt
CCOc1ccc(-n2c(SCC(=O)Nc3ccc4cn[nH]c4c3)nnc2-c2ccncc2)cc1	nt	nt	nt	nt	3.7
N#Cc1nc(-c2ccc(Cl)cc2)oc1N1CCCCC1	6.4	10.0	64.9*	14.7	-94.6
CC1(C)OC(c2ccccc2)=C/C(=C/C=Nc2ccccc2)O1	nt	nt	0.6	nt	9.6
Cc1cc(OC2CCN(C(=O)C3CCC3)CC2)cc(=O)o1	nt	nt	1.0	nt	nt
CCCN(CCC)c1nc(-c2ccccn2)nc2ccccc12	99.1*	nt	-6.5	99.6*	12.1
SMILES	Sa RN4220 lethal	Mtb hypoxia inh	SSB-PriA inh	Sa ugtP lethal	CCHFV vOTU inh
COc1ccc(C(=O)Nc2ccc3c(c2)C(=O)NC3=O)c(OC)c1	nt	nt	-2.0	nt	nt
CCCCOc1ccc(/C=C/C(=O)OCC(=O)NC2CCS(=O)(=O)C2)cc1OCC (centres undefined)	14.4	8.4	-12.8	92.4*	-0.9
C=CC[n+]1ccc(/C=C2\C=Cc3cc(C)ccc3N2CC)c2ccccc21	92.2*	36.0*	nt	93.0*	nt
O=C(OCC(=O)C12CC3CC(CC(C3)C1)C2)c1ccc(O)cc1	0.0	4.9	-2.2	4.6	6.8
CCOc1ccc(/C=C/[N+](=O)[O-])c2ccccc12	95.7*	19.0	12.1	95.2*	nt
Cc1ccc(S(=O)(=O)Nc2c(S(=O)(=O)c3ccccc3)c3nc4ccccc4nc3n2CCc2ccccc2)cc1	nt	nt	44.8	nt	nt
Cc1ccc(Oc2nc3ccccc3n3cccc23)cc1	-10.2	nt	-22.7	95.8*	9.9
c1ccc(-c2nc(N3CCCCCC3)c3ccccc3n2)nc1	5.2	nt	86.7*	57.4	7.5
O=C(NCCOc1ccccc1)c1ccc(S(=O)(=O)N2CCCCC2)cc1	nt	nt	-21.0	nt	nt
Cc1ccc(NC(=O)CCC(=O)NN=Cc2ccc([N+](=O)[O-])o2)cc1C	13.0	6.5	nt	0.5	nt
O=C(Cn1c(=O)oc2cc(S(=O)(=O)N3CCCC3)ccc21)NCc1ccc(F)cc1	-0.4	3.3	104.2*	13.6	18.8
NC(=O)NC(=O)CC1S/C(=N/N=C2/NC(=O)CS2)NC1=O (centres undefined)	7.8	-2.7	nt	1.3	-17.4
Cc1ccc(C)c(N2CCN(C(=O)CCc3nc(-c4ccccc4Cl)no3)CC2)c1	0.1	-8.1	-5.3	-1.0	3.2
O=C(NCc1cccs1)NCC(O)c1ccsc1 (centres undefined)	nt	nt	-5.0	nt	nt
CCn1c(=O)c(C(=O)Nc2ccccc2S(N)(=O)=O)c(O)c2ccccc21	5.4	nt	-3.1	-16.9	14.6
COc1cccc(N/C(N)=N/c2nc(CSc3ccccn3)cc(=O)[nH]2)c1	7.6	8.6	nt	3.3	nt
CCCN1CCCc2cc(CCNC(=O)c3cccc(Cl)c3)ccc21	nt	nt	48.0	nt	nt
Cc1ccc(NC(=O)NNS(=O)(=O)c2ccc(Br)cc2)cc1	10.0	nt	-5.6	0.3	5.8
CCc1ccc2c(c1)C(C)=CC(C)(C)N2	-10.6	2.9	31.0	-11.1	3.0
CC(=NNc1nc2ccccc2[nH]1)c1ccc(N2CCOCC2)cc1	0.6	-15.1	54.0*	1.2	nt
CC(=O)NC(c1ccco1)c1cc(F)c2cccnc2c1O (centres undefined)	10.7	8.7	72.9*	-8.5	0.1
O=C(CCCSc1ccc(NC(=O)c2cccs2)nn1)Nc1cccnc1	nt	nt	-11.0	nt	nt
Cc1cc(C(=O)NCc2sc(-c3ccccc3Cl)nc2C)c(C)o1	nt	nt	-13.0	nt	nt
CCN(CC)c1ccc(C=NNC(=O)CN2CCCc3ccccc32)cc1	2.1	3.2	49.7*	4.1	nt
COc1ccnc(CSC(N)=Nc2ccc(F)cc2)c1	0.4	nt	45.7*	3.4	1.2
SMILES	Sa RN4220 lethal	Mtb hypoxia inh	SSB-PriA inh	Sa ugtP lethal	CCHFV vOTU inh
Cc1ccnc2c(=O)cc[nH]c12	nt	nt	104.0*	nt	nt
CSc1ccc(C=NNc2nncn2N)cc1	nt	nt	-12.0	nt	nt
C(=Nn1cnnc1)c1ccc(OCc2ccccc2)cc1	8.1	8.7	-0.8	5.7	nt
CC[C@@H](C)[C@H](NC(=O)Cc1c(C)c2cc3c(C)coc3c(C)c2oc1=O)C(=O)O	-0.4	7.0	-21.2	-0.6	-15.2
COc1ccc(-n2c(=O)[nH]c3c(C(N)=O)nc(-c4ccc(F)c(F)c4)nc32)c(OC)c1	nt	nt	-20.0	nt	nt
COc1ccc(C)c2sc(N(CCCn3ccnc3)C(=O)Cc3ccccc3)nc12	nt	nt	33.0*	nt	nt
NC(=S)N=Nc1c(O)[nH]c2ccc(F)cc12	5.3	-7.0	8.2	-5.3	13.1
CC(=O)Nc1c(Br)cc2c(c1Br)C(=O)c1ccccc1-2	nt	nt	-6.0	nt	6.6
CCCN1CCCc2cc(CCNC(=O)c3cccc(C)c3)ccc21	nt	nt	59.0*	nt	nt
COc1ccccc1C1(CNS(=O)(=O)c2ccccc2OC(F)(F)F)CCOCC1	nt	nt	-9.0	nt	nt
